# Experimental data: ChEMBL document CHEMBL5606460, “ASAP - DENV-2 NS2B-NS3 protease fluorescence single point” (2024)
# Out of some 2,000 compounds screened, about 110 (5.5%) showed an effect of 50% or more. The sample as a whole holds a higher share of strong results than the screen did.
# Target: Genome polyprotein (dengue virus type 2) (UniProt P29990)
# [1] = Thailand/16681/1984, Concentration 25.0 uM, Number of replicates 1.0
compound,measurement,setting,value
C[C@H](NC(=O)C1CCN(c2ccc(C=O)cc2)CC1)c1ccc(S(C)(=O)=O)cc1,inhibition,[1],12.5%
CCN(C(=O)C1CCN(c2ccc(C=O)cc2)CC1)[C@H]1CCOC(C)(C)C1,inhibition,[1],13%
NCc1cccc(NC(=O)[C@@H](Cc2cccc(O)c2)NC(=O)OCc2ccccc2)c1,inhibition,"Thailand/16681/1984, Concentration 49.5 uM, Number of replicates 2.0, Standard deviation 2.8573642237031027 %",-3.63%
same,inhibition,"Thailand/16681/1984, Concentration 99.01 uM, Number of replicates 2.0, Standard deviation 1.9175045904819328 %",-3.65%
same,inhibition,"Thailand/16681/1984, Concentration 198.0 uM, Number of replicates 2.0, Standard deviation 1.9524208099559948 %",-2.84%
COc1cc(C(=O)N(C)C)nc(N2CCNCC2)n1,inhibition,"Thailand/16681/1984, Concentration 49.5 uM, Number of replicates 2.0, Standard deviation 4.026406870890022 %",-3.23%
same,inhibition,"Thailand/16681/1984, Concentration 99.01 uM, Number of replicates 2.0, Standard deviation 2.6098419358385048 %",-4.25%
same,inhibition,"Thailand/16681/1984, Concentration 198.0 uM, Number of replicates 2.0, Standard deviation 2.250930669275132 %",-2.7%
CC(C)(C)OC(=O)N[C@H](C(=O)Nc1cccc(C(N)=O)c1)c1ccc(OCc2ccccc2)cc1,inhibition,"Thailand/16681/1984, Concentration 49.5 uM, Number of replicates 2.0, Standard deviation 1.188000805409302 %",2.72%
same,inhibition,"Thailand/16681/1984, Concentration 99.01 uM, Number of replicates 2.0, Standard deviation 0.11203913598390365 %",5.59%
same,inhibition,"Thailand/16681/1984, Concentration 198.0 uM, Number of replicates 2.0, Standard deviation 0.9108004769909699 %",7.47%
CC(C)(C)OC(=O)N[C@H](C(=O)Nc1ccc(CN)cc1)c1ccc(OCc2ccccc2)cc1,inhibition,"Thailand/16681/1984, Concentration 49.5 uM, Number of replicates 2.0, Standard deviation 0.7638001086987946 %",-1.42%
same,inhibition,"Thailand/16681/1984, Concentration 99.01 uM, Number of replicates 2.0, Standard deviation 0.5692523211680847 %",0.423%
same,inhibition,"Thailand/16681/1984, Concentration 198.0 uM, Number of replicates 2.0, Standard deviation 0.3400589812244498 %",5.26%
CC(C)(C)OC(=O)N[C@H](C(=O)Nc1cccc(CN)c1)c1ccc(OCc2ccccc2)cc1,inhibition,"Thailand/16681/1984, Concentration 49.5 uM, Number of replicates 2.0, Standard deviation 1.7551947166429631 %",-1.9%
same,inhibition,"Thailand/16681/1984, Concentration 99.01 uM, Number of replicates 2.0, Standard deviation 0.05489981052071439 %",3.23%
same,inhibition,"Thailand/16681/1984, Concentration 198.0 uM, Number of replicates 2.0, Standard deviation 0.6374768156986698 %",15%
CCCC[C@@H](NC(=O)OC(C)(C)C)C(=O)N[C@@H](C(=O)NCc1ccc(CN)cc1)c1ccc(OCc2ccccc2)cc1,inhibition,"Thailand/16681/1984, Concentration 49.5 uM, Number of replicates 2.0, Standard deviation 1.8529777654117539 %",94%
same,inhibition,"Thailand/16681/1984, Concentration 99.01 uM, Number of replicates 2.0, Standard deviation 0.005880328304239935 %",100%
same,inhibition,"Thailand/16681/1984, Concentration 198.0 uM, Number of replicates 2.0, Standard deviation 0.014706215557209234 %",99.9%
CCCC[C@H](NC(=O)OC(C)(C)C)C(=O)N[C@H](C(=O)NCc1ccc(C(N)=O)cc1)c1ccc(OCc2ccccc2)cc1,inhibition,"Thailand/16681/1984, Concentration 49.5 uM, Number of replicates 2.0, Standard deviation 0.5441055304446053 %",-3.24%
same,inhibition,"Thailand/16681/1984, Concentration 99.01 uM, Number of replicates 2.0, Standard deviation 1.2410372194636528 %",12.6%
same,inhibition,"Thailand/16681/1984, Concentration 198.0 uM, Number of replicates 2.0, Standard deviation 0.08996362825826161 %",97.6%
Cc1cnccc1NC(=O)c1ccc2c(c1)COCC2,inhibition,"Thailand/16681/1984, Concentration 49.5 uM, Number of replicates 2.0, Standard deviation 2.5121871293930202 %",-1.99%
same,inhibition,"Thailand/16681/1984, Concentration 99.01 uM, Number of replicates 2.0, Standard deviation 1.8322256055090813 %",-1.68%
same,inhibition,"Thailand/16681/1984, Concentration 198.0 uM, Number of replicates 2.0, Standard deviation 3.8354075529759903 %",-1.51%
NCc1cccc(NC(=O)C2(NC(=O)OCc3ccccc3)CC(F)(F)C2)c1,inhibition,"Thailand/16681/1984, Concentration 49.5 uM, Number of replicates 2.0, Standard deviation 2.2677200349668407 %",-2.94%
same,inhibition,"Thailand/16681/1984, Concentration 99.01 uM, Number of replicates 2.0, Standard deviation 0.8839411333719474 %",-2.06%
same,inhibition,"Thailand/16681/1984, Concentration 198.0 uM, Number of replicates 2.0, Standard deviation 0.8051076448684426 %",-2.25%
Cc1cc(CO)c2cccc(Cc3ccccc3NC(=O)CN3CCOCC3)c2n1,inhibition,"Thailand/16681/1984, Concentration 49.95 uM, Number of replicates 2.0, Standard deviation 1.5612707024702146 %",-2%
same,inhibition,"Thailand/16681/1984, Concentration 99.9 uM, Number of replicates 2.0, Standard deviation 0.4618038620708361 %",3.39%
COc1cc(Cc2cnc(N)c(C(F)F)c2)nc(N2CCNCC2)n1,inhibition,"Thailand/16681/1984, Concentration 49.5 uM, Number of replicates 2.0, Standard deviation 0.44655669171298956 %",1.19%
same,inhibition,"Thailand/16681/1984, Concentration 99.01 uM, Number of replicates 2.0, Standard deviation 0.9500169394185984 %",3.1%
same,inhibition,"Thailand/16681/1984, Concentration 198.0 uM, Number of replicates 2.0, Standard deviation 0.4205436146652173 %",6.14%
CCCOc1ccc([C@H](C)NC(=O)C2CCN(c3ccc(C=O)cc3)CC2)cc1,inhibition,[1],7.26%
COc1ccc(C[C@H]2c3cc(OC)c(OC)cc3CCN2C(=O)C2CCN(c3ccc(C=O)cc3)CC2)cc1OC,inhibition,[1],15.8%
CCn1c(=O)c(N2CC[C@@H](CO)C2)nc2ccccc21,inhibition,"Thailand/16681/1984, Concentration 49.5 uM, Number of replicates 2.0, Standard deviation 0.8446781408235627 %",16.3%
same,inhibition,"Thailand/16681/1984, Concentration 99.01 uM, Number of replicates 2.0, Standard deviation 1.6946189057395897 %",33.2%
same,inhibition,"Thailand/16681/1984, Concentration 198.0 uM, Number of replicates 2.0, Standard deviation 1.3775046688444705 %",53.9%
CCn1ccnc(N2CC[C@@H](CO)C2)c1=O,inhibition,"Thailand/16681/1984, Concentration 49.5 uM, Number of replicates 2.0, Standard deviation 0.40547257598729775 %",8.04%
same,inhibition,"Thailand/16681/1984, Concentration 99.01 uM, Number of replicates 2.0, Standard deviation 0.38043701079703857 %",15.5%
same,inhibition,"Thailand/16681/1984, Concentration 198.0 uM, Number of replicates 2.0, Standard deviation 0.16218916526483432 %",28.5%
O=c1c(N2CC[C@H](CO)C2)nccn1C1CC1,inhibition,"Thailand/16681/1984, Concentration 49.5 uM, Number of replicates 2.0, Standard deviation 2.4482264734756005 %",8.46%
same,inhibition,"Thailand/16681/1984, Concentration 99.01 uM, Number of replicates 2.0, Standard deviation 2.8900822321462307 %",18%
same,inhibition,"Thailand/16681/1984, Concentration 198.0 uM, Number of replicates 2.0, Standard deviation 2.1394185374850085 %",33.2%
C[C@H](NC(=O)C1CCN(c2ccc(C=O)cc2)CC1)C12CC3CC(CC(C3)C1)C2,inhibition,[1],15%
CN(C(=O)C1CCN(c2ccc(C=O)cc2)CC1)[C@H]1CCN(Cc2ccccc2)C1,inhibition,[1],13.8%
Cc1nnc([C@H](C)n2cc(C3CCNCC3)c(C)n2)o1,inhibition,"Thailand/16681/1984, Concentration 49.5 uM, Number of replicates 2.0, Standard deviation 23.401160981224884 %",6.09%
same,inhibition,"Thailand/16681/1984, Concentration 99.01 uM, Number of replicates 2.0, Standard deviation 17.471832455878243 %",11.7%
same,inhibition,"Thailand/16681/1984, Concentration 198.0 uM, Number of replicates 2.0, Standard deviation 4.4669335919131345 %",-3.53%
